{"source": "the supplement of paper PMC6897291", "note": "Structures can show the parent of a compound that is named as a salt."}
{"test_system": "RIVA", "assay": "growth inhibition by drug plus 177Lu-lilotomab satetraxetan (1 - RLU/untreated control) (fraction); higher = stronger inhibition", "conditions": "100 nM; time (day): 3; 177Lu-lilotomab satetraxetan 0.5 ug/ml", "outline": "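A radiolabelled anti-CD37 antibody conjugate (~600 MBq/mg) was applied for 18 h at 0.5 µg/ml to RIVA and 1 µg/ml to U-2932 cells, with untreated cells run alongside. All cells were washed and seeded at 3,000 cells/well onto library-printed plates at 10/100 nM (RIVA) or 10/1,000 nM (U-2932). Growth inhibition was based on RealTime-Glo luminescence compared with untreated no-drug wells. Daily reads began on day 3 after 1 h at 37°C, with each value being 1 − RLU/mean of the 48 such wells on that plate.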"}
{"compound": "CNCc1ccc(-c2[nH]c3cc(F)cc4c3c2CCNC4=O)cc1", "growth inhibition by drug plus 177Lu-lilotomab satetraxetan": 0.507}
{"compound": "O=C(O)c1ccc(-c2c[nH]c3ncc(-c4ccccc4)cc23)cc1C1CCCC1", "growth inhibition by drug plus 177Lu-lilotomab satetraxetan": 0.343}
{"compound": "CC(=O)c1c(C)c2cnc(Nc3ccc(N4CCNCC4)cn3)nc2n(C2CCCC2)c1=O", "growth inhibition by drug plus 177Lu-lilotomab satetraxetan": 0.281}
{"compound": "CCN(CC)CCCCNc1ncc2cc(-c3cc(OC)cc(OC)c3)c(NC(=O)NC(C)(C)C)nc2n1", "growth inhibition by drug plus 177Lu-lilotomab satetraxetan": 0.393}
{"compound": "CCC(C)(C)C(=O)O[C@H]1C[C@@H](C)C=C2C=C[C@H](C)[C@H](CC[C@@H]3C[C@@H](O)CC(=O)O3)[C@H]21", "note": "[Simvastatin (Zocor)]", "growth inhibition by drug plus 177Lu-lilotomab satetraxetan": 0.469}
{"compound": "CC[C@H](Nc1ncnc2[nH]cnc12)c1nc2cccc(F)c2c(=O)n1-c1ccccc1", "growth inhibition by drug plus 177Lu-lilotomab satetraxetan": 0.575}
{"compound": "CC(C=CC(=O)NO)=CC(C)C(=O)c1ccc(N(C)C)cc1", "note": "(stereo not drawn) [Trichostatin A (TSA)]", "growth inhibition by drug plus 177Lu-lilotomab satetraxetan": 0.854}
{"compound": "COc1ccc2c3n(c(=NC(=O)c4cccnc4)nc2c1OC)CCN3", "growth inhibition by drug plus 177Lu-lilotomab satetraxetan": 0.482}
{"compound": "NC(=O)c1ccc(-c2nc(-c3ccccn3)c(-c3ccc4c(c3)OCO4)[nH]2)cc1", "growth inhibition by drug plus 177Lu-lilotomab satetraxetan": 0.438}
{"compound": "CNC(=O)c1cc(Oc2ccc(NC(=O)Nc3ccc(Cl)c(C(F)(F)F)c3)c(F)c2)ccn1", "note": "[Regorafenib (BAY 73-4506)]", "growth inhibition by drug plus 177Lu-lilotomab satetraxetan": 0.463}
{"compound": "Cc1cnc(Nc2ccc(OCCN3CCCC3)cc2)nc1Nc1cccc(S(=O)(=O)NC(C)(C)C)c1", "growth inhibition by drug plus 177Lu-lilotomab satetraxetan": 0.205}
{"compound": "CCOc1ccc(Nc2nc(-c3c(C)nc4ccccn34)cs2)cc1", "growth inhibition by drug plus 177Lu-lilotomab satetraxetan": 0.945}
{"compound": "CC(C)C[C@H](NC(=O)[C@H](Cc1ccccc1)NC(=O)c1cnccn1)B(O)O", "note": "[Bortezomib (Velcade)]", "growth inhibition by drug plus 177Lu-lilotomab satetraxetan": 0.989}
{"compound": "O=C1CN2Cc3c(ccc(Cl)c3Cl)N=C2N1", "note": "[Anagrelide]", "growth inhibition by drug plus 177Lu-lilotomab satetraxetan": 0.54}
{"compound": "Cc1cc(Nc2cc(N3CCN(C)CC3)nc(/C=C/c3ccccc3)n2)n[nH]1", "growth inhibition by drug plus 177Lu-lilotomab satetraxetan": 0.23}
{"compound": "CCc1cc(Nc2nccc(-c3c(-c4ccc(OC)c(C(=O)Nc5c(F)cccc5F)c4)nc4ccccn34)n2)c(OC)cc1N1CCC(N2CCN(S(C)(=O)=O)CC2)CC1", "growth inhibition by drug plus 177Lu-lilotomab satetraxetan": 0.381}
{"compound": "O=C1CN2Cc3c(ccc(Cl)c3Cl)N=C2N1", "note": "[Anagrelide hydrochloride]", "growth inhibition by drug plus 177Lu-lilotomab satetraxetan": 0.541}
{"compound": "O=C(NCCCNc1nc(Nc2cccc(NC(=O)N3CCCC3)c2)ncc1I)c1cccs1", "growth inhibition by drug plus 177Lu-lilotomab satetraxetan": 0.547}
{"compound": "CCC[C@H](NC(=O)/C(C#N)=C/c1cccc(Br)n1)c1ccccc1", "growth inhibition by drug plus 177Lu-lilotomab satetraxetan": 0.35}
{"compound": "COc1cc2nc(N3CCCN(C)CC3)nc(NC3CCN(Cc4ccccc4)CC3)c2cc1OC", "growth inhibition by drug plus 177Lu-lilotomab satetraxetan": 0.469}
{"compound": "C#Cc1cccc(Nc2ncnc3cc(OCCOC)c(OCCOC)cc23)c1", "note": "[Erlotinib HCl]", "growth inhibition by drug plus 177Lu-lilotomab satetraxetan": 0.791}
{"compound": "CN(C)c1ccccc1CN1CCCN(Cc2ccccc2N(C)C)C1c1ccncc1", "growth inhibition by drug plus 177Lu-lilotomab satetraxetan": 0.416}
{"compound": "COc1cc2c(NC3CCN(C)CC3)nc(N3CCCN(C)CC3)nc2cc1OCCCN(C)C", "growth inhibition by drug plus 177Lu-lilotomab satetraxetan": 0.316}
{"compound": "COc1ccc(COc2cc3oc(=O)c4cc(C(C)O)ccc4c3cc2OC)cc1", "note": "(stereo not drawn) [Palomid 529]", "growth inhibition by drug plus 177Lu-lilotomab satetraxetan": 0.321}
{"compound": "CO[C@@H](C(=O)N1Cc2[nH]nc(NC(=O)c3ccc(N4CCN(C)CC4)cc3)c2C1)c1ccccc1", "growth inhibition by drug plus 177Lu-lilotomab satetraxetan": 0.514}
{"compound": "Cn1cc(C2=C(c3ccc(Cl)cc3Cl)C(=O)NC2=O)c2ccccc21", "growth inhibition by drug plus 177Lu-lilotomab satetraxetan": 0.465}
{"compound": "CCc1ccc(CCOc2ccc(CC3SC(=O)NC3=O)cc2)nc1", "note": "(stereo not drawn) [Pioglitazone (Actos)]", "growth inhibition by drug plus 177Lu-lilotomab satetraxetan": 0.416}
{"compound": "O=C(O)C1(C(=O)O)CCC1.[NH2-].[NH2-].[Pt+2]", "note": "[Carboplatin]", "growth inhibition by drug plus 177Lu-lilotomab satetraxetan": 0.528}
{"compound": "CS(=O)(=O)c1ccc(C(=O)Nc2ccc(Cl)c(-c3ccccn3)c2)c(Cl)c1", "note": "[Vismodegib (GDC-0449)]", "growth inhibition by drug plus 177Lu-lilotomab satetraxetan": 0.538}
{"compound": "OCCn1cc(-c2ccc3c(c2)CC/C3=N\\O)c(-c2ccncc2)n1", "growth inhibition by drug plus 177Lu-lilotomab satetraxetan": 0.436}
{"compound": "CC[C@@H]1C(=O)N(C)c2cnc(Nc3ccc(C(=O)NC4CCN(C)CC4)cc3OC)nc2N1C1CCCC1", "growth inhibition by drug plus 177Lu-lilotomab satetraxetan": 0.918}
{"compound": "CC[C@]1(O)C[C@H]2CN(CCc3c([nH]c4ccccc34)[C@@](C(=O)OC)(c3cc4c(cc3OC)N(C=O)[C@H]3[C@@](O)(C(=O)OC)[C@H](OC(C)=O)[C@]5(CC)C=CCN6CC[C@]43[C@@H]65)C2)C1", "note": "[Vincristine]", "growth inhibition by drug plus 177Lu-lilotomab satetraxetan": 0.956}
{"compound": "CC(C)(C)c1ccc(S(=O)(=O)/C=C/C#N)cc1", "growth inhibition by drug plus 177Lu-lilotomab satetraxetan": 0.452}
{"compound": "Cc1cn(-c2cc(NC(=O)c3ccc(C)c(Nc4nccc(-c5cccnc5)n4)c3)cc(C(F)(F)F)c2)cn1", "note": "[Nilotinib (AMN-107)]", "growth inhibition by drug plus 177Lu-lilotomab satetraxetan": 0.362}
{"compound": "CC(C)(C#N)c1cc(Cn2cncn2)cc(C(C)(C)C#N)c1", "note": "[Anastrozole]", "growth inhibition by drug plus 177Lu-lilotomab satetraxetan": 0.423}
{"compound": "C=CCn1c(=O)c2cnc(Nc3ccc(N4CCN(C)CC4)cc3)nc2n1-c1cccc(C(C)(C)O)n1", "growth inhibition by drug plus 177Lu-lilotomab satetraxetan": -0.0318}
{"compound": "Cn1cnc(N)c2ncnc1-2", "note": "[3-Methyladenine]", "growth inhibition by drug plus 177Lu-lilotomab satetraxetan": 0.517}
{"compound": "CCc1c2c(nc3ccc(OC(=O)N4CCC(N5CCCCC5)CC4)cc13)-c1cc3c(c(=O)n1C2)COC(=O)[C@]3(O)CC", "note": "[Irinotecan HCl Trihydrate (Campto)]", "growth inhibition by drug plus 177Lu-lilotomab satetraxetan": 0.485}
